Measured values: article PMC5540273 (PLoS ONE, 2017)

Test system: CDK4-cyclinD1
Details: concentration: 1 μM, replicates: in singlicate; n = 1
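Note: KINOMEscan kinase panel screen.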

Row | SMILES | %Inh [%]
1 | Cc1ccc(O)cc1Nc1ccnc2cc(-c3ccc(CN4CCCCC4)o3)ccc12 [GW557777] | 0
2 | CCn1cnc2c(NCc3ccccc3)ncnc21 [SKF-96418] | 0
3 | CN(c1ccc(F)c(NC(=O)c2cccc(OC(C)(C)C#N)c2Cl)c1)c1ccc2nc(NC(=O)C3CC3)sc2n1 | 4
4 | Cn1cc(-c2ccc3c(c2)CCN3C(=O)Cc2cc(F)cc(F)c2F)c2c(N)ncnc21 [GSK2634140] | 0
5 | CN(C)c1ncnc2nc[nH]c12 [SKF-31736] | 0
6 | O=C(O)C(F)(F)F.O=c1[nH]ccc2nc(N[C@@H]3CCNC3)nc(Nc3ccc4c(c3)S(=O)(=O)CC4)c12 [GSK2181306] | 90.6
7 | Cc1ccc(NC(=O)c2ccc(Cl)c(Cl)c2)cc1-c1ccc(C(=O)Nc2ccncc2)cc1 [GSK1398460] | 0

Test system: CDK4-cyclinD3
Details: concentration: 1 μM, replicates: in singlicate; n = 1

Row | SMILES | %Inh [%]
8 | N#CC1(c2cccc(C(=O)Nc3cccc(Oc4ccc5nc(NC(=O)C6CC6)sc5n4)c3)c2)CC1 | 1
9 | Cc1ccc(C)c(NC(=O)Nc2ccc(C)c(-c3ccc(C(=O)Nc4ccncc4)cc3)c2)c1 [GSK1398473] | 2
10 | O=C(Nc1n[nH]c2nc(-c3ccccc3O)ccc12)C1CC1 [SB-711880] | 17
11 | CCn1c(-c2nonc2N)nc2c(-c3ccccc3)ncc(OCCCN)c21.O=C(O)C(F)(F)F.O=C(O)C(F)(F)F [GSK260205] | 0
12 | Cl.Cl.NC(CNC(=O)c1cc(Br)c(-c2ccnc3[nH]ccc23)s1)c1ccccc1 (stereo not shown) [GSK1322949] | 0
13 | CCOc1nccc(-c2c(-c3ccc(F)cc3)ncn2C2CCNCC2)n1 [SB-249175] | 10
14 | COc1cccc2c(-c3ccncc3)c(-c3ccc(F)cc3)nn12 [GW468513] | 0
15 | CC(C)c1nc(-c2cccc(NS(=O)(=O)c3c(F)cccc3F)c2)c(-c2ccnc(Nc3ccc(N4CCOCC4)nc3)n2)s1.Cl [GSK1723980] | 56
16 | O=C(Nc1n[nH]c2cc(-c3cccs3)ccc12)C1CC1 [SB-731284] | 18
17 | Cc1ccc(NC(=O)c2cccc(N3CCCCC3)c2)cc1-c1ccc(C(=O)NCC2CC2)cc1 [GSK1917008] | 1
18 | Cl.O=C(Nc1ccc(Oc2ccc3[nH]c(NC(=O)c4ccco4)nc3c2)cc1)Nc1cc(C(F)(F)F)ccc1F [GW683134] | 0
19 | Cn1cc(-c2ccc3c(c2)CCN3C(=O)Cc2cc(F)cc(C(F)(F)F)c2)c2c(N)ncnc21 [GSK2635225] | 0
20 | COc1cc(Nc2nccc(N3CCC(NS(=O)(=O)c4ccc(NC(C)=O)cc4)CC3)n2)cc(OC)c1OC [GSK1379825] | 0
21 | O=C1NC(=O)C(c2ccccc2Cl)=C1Nc1cccc(Cl)c1 [SB-342409] | 33
22 | Cc1cc(-c2ccnc(Nc3cccc(C#N)c3)n2)cc(C)c1O [GSK1440913] | 22
23 | CC(C)NCC(Cc1ccccc1)NC(=O)c1cc(Br)c(-c2ccnc3[nH]ccc23)s1.Cl.Cl (stereo not shown) [GSK1383281] | 0
24 | Nc1ncc(-c2ccc3nccc(-c4ccncc4)c3c2)cc1S(=O)(=O)N1CCCCC1 [GSK1693850] | 13
25 | COc1cc(Nc2ccnc3cc(-c4ccncc4)ccc23)cc(OC)c1OC.Cl [GW494610] | 0

Row | SMILES | %Inh [%]
26 | COC(=O)Nc1nc2ccc(Oc3ccc(NC(=O)Nc4cc(C(F)(F)F)ccc4F)cc3)cc2[nH]1.Cl [GW654607] | 0
27 | c1ccc(Oc2ccc(Nc3ccnc4cc(-c5ccc(CN6CCCCC6)o5)ccc34)cc2)nc1 [GW567143] | 0
28 | COc1cccc(CC(=O)N2CCc3cc(-c4cn(C)c5ncnc(N)c45)ccc32)c1 [GSK2608899] | 0
29 | COc1ccc(C)c(Nc2ccnc(Nc3ccc(-c4cnc[nH]4)cc3)n2)c1.Cl [GW784041] | 0
30 | CCNC(=O)/C=C/c1n[nH]c2cc(Sc3ccccc3C(=O)NC)ccc12 | 0
31 | Cl.N#CCc1ccc(Nc2nccc(Nc3ccc(Oc4ccccc4)cc3)n2)cc1 [GW639905] | 3
32 | CC(=O)Nc1cn2nc(Oc3cccc(NC(=O)c4cccc(C(F)(F)F)c4)c3)ccc2n1 | 0
33 | CCNc1nccc(-c2c(-c3ccc(F)cc3)ncn2C2CCN(C)CC2)n1 | 0
34 | COC(=O)Nc1nc2cc(Oc3ccc(NC(=O)Nc4cccc(SC)c4)cc3)ccc2[nH]1.Cl [GW697999] | 0
35 | Fc1cc(Cl)ccc1Nc1ccnc2cc(-c3ccc(CN4CCOCC4)o3)ccc12 [GW560109] | 0
36 | NCCC(NC(=O)c1cc(Br)c(-c2ccnc3[nH]ccc23)s1)c1ccccc1.O=C(O)C(F)(F)F.O=C(O)C(F)(F)F (stereo not shown) [GSK1307810] | 0
37 | Cc1ccc(O)cc1Nc1ccnc2cc(-c3ccc(CN4CCCCC4)o3)ccc12 [GW557777] | 7
38 | CCn1cnc2c(NCc3ccccc3)ncnc21 [SKF-96418] | 0
39 | CN(c1ccc(F)c(NC(=O)c2cccc(OC(C)(C)C#N)c2Cl)c1)c1ccc2nc(NC(=O)C3CC3)sc2n1 | 7
40 | Cn1cc(-c2ccc3c(c2)CCN3C(=O)Cc2cc(F)cc(F)c2F)c2c(N)ncnc21 [GSK2634140] | 0
41 | CN(C)c1ncnc2nc[nH]c12 [SKF-31736] | 0
42 | O=C(O)C(F)(F)F.O=c1[nH]ccc2nc(N[C@@H]3CCNC3)nc(Nc3ccc4c(c3)S(=O)(=O)CC4)c12 [GSK2181306] | 69
43 | Cc1ccc(NC(=O)c2ccc(Cl)c(Cl)c2)cc1-c1ccc(C(=O)Nc2ccncc2)cc1 [GSK1398460] | 0
